Consider 39 compounds from the supplement of paper PMC12297408.

The test has as its system Plasmodium falciparum NF54/iGP1_RE9H ulg8 stage V gametocytes. The test can be described thus: gametocyte viability (luciferase signal relative to DMSO control) (% of DMSO control); higher = less gametocytocidal activity, active = 50 or less. To be noted: exposure time: 72 h. An outline of the steps:
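Stage V gametocytes of the NF54/iGP1_RE9Hulg8 line (day 12; ~2.5% gametocytemia, 3% hematocrit), in medium containing 0.5% Albumax II, were dispensed into 96-well plates with compounds spotted in nanolitre volumes from 10 mM DMSO stocks, for final concentrations of 10 µM or 1 µM in a single well each. After 72 h at 37 °C, 90 µl from each well was combined with 10 µl D-luciferin (30 mg/ml), and luminescence was measured on an IVIS Lumina II. Viability was expressed against the mean of the DMSO vehicle wells on the same plate.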

Where a name gives a salt, the structure may show the parent alone. About 40 (3%) of roughly 1,300 compounds showed activity. For the sample, actives were picked, then their nearest neighbours and some compounds at random. Unmarked numbers belong to inactive results.

As to `CCN(CC)CCOc1ccc(C(=C(Cl)c2ccccc2)c2ccccc2)cc1` [Clomiphene citrate (Z,E)], the gametocyte viability was 82.4 (concentration: 1 µM) and 95.2 (concentration: 10 µM).

In the case of `CC(C)(C)NC(=O)[C@@H]1C[C@@H]2CCCC[C@@H]2CN1C[C@@H](O)[C@H](Cc1ccccc1)NC(=O)[C@H](CC(N)=O)NC(=O)c1ccc2ccccc2n1` [Saquinavir mesylate], the gametocyte viability (concentration: 1 µM) was 82.4 and the gametocyte viability (concentration: 10 µM) was 78.9.

For `CCOC(=O)c1ccc(OC(=O)CCCCCNC(=N)N)cc1` [Gabexate mesilate], the gametocyte viability is 88.8 (concentration: 1 µM) and 92 (concentration: 10 µM).

Turning to `CN(C)CCOC(C)(c1ccccc1)c1ccccn1` (stereo not drawn) [Doxylamine succinate], the gametocyte viability was 87.8 (concentration: 1 µM) and 87.7 (concentration: 10 µM).

For `Oc1c(Cl)cc(Cl)c2cccnc12` [Chloroxine], the gametocyte viability was 83.4 (concentration: 1 µM) and 84.2 (concentration: 10 µM).

Regarding `C#Cc1cccc(Nc2ncnc3cc(OCCOC)c(OCCOC)cc23)c1` [Erlotinib], the gametocyte viability (concentration: 1 µM) is 70.7 and the gametocyte viability (concentration: 10 µM) was 37.2 (active).

Regarding `CCOC(=O)O[C@]1(C(=O)COC(=O)CC)CC[C@H]2[C@@H]3CCC4=CC(=O)C=C[C@]4(C)[C@H]3[C@@H](O)C[C@@]21C` [Prednicarbate], the gametocyte viability is, setting by setting: (concentration: 1 µM) 91.7; (concentration: 10 µM) 90.6.

On to `Nc1ccccc1S(N)(=O)=O` [2-Aminobenzenesulfonamide], for which the gametocyte viability by setting is: (concentration: 1 µM) 98; (concentration: 10 µM) 95.8.

Consider `CN(C)CCOC(c1ccccc1)c1ccccc1.Cn1c(=O)c2[nH]c(Cl)nc2n(C)c1=O` [Dimenhydrinate], for which the gametocyte viability reads like this: (concentration: 1 µM) 89; (concentration: 10 µM) 94.

For `Nc1c2c(nc3ccccc13)CCCC2O` (racemic) [Hydroxytacrine maleate (R,S)], the gametocyte viability by setting is: (concentration: 1 µM) 101; (concentration: 10 µM) 93.6.

Turning to `CN(C)c1ccc(O)c2c1C[C@H]1C[C@H]3[C@H](N(C)C)C(=O)C(C(N)=O)=C(O)[C@@]3(O)C(=O)C1=C2O` [Minocycline hydrochloride], the gametocyte viability was 83.1 (concentration: 1 µM) and 83.3 (concentration: 10 µM).

In the case of `COc1ccc(/C=C/C(=O)Nc2ccccc2C(=O)O)cc1OC` [Tranilast], the gametocyte viability by setting is: (concentration: 1 µM) 68.5; (concentration: 10 µM) 40.9 (active).

For the compound `CCN(CCCc1ccccc1)CCCc1ccccc1` [Alverine citrate salt], the gametocyte viability (concentration: 1 µM) was 82.3 and the gametocyte viability (concentration: 10 µM) was 82.

On to `CN(C)CCN1C(=O)c2ccccc2N(C)c2ccccc21` [Dibenzepine hydrochloride], for which the gametocyte viability by setting is: (concentration: 1 µM) 84.8; (concentration: 10 µM) 91.3.

With `O=C1CN(/N=C/c2ccc([N+](=O)[O-])o2)C(=O)N1` [Nitrofurantoin], the gametocyte viability runs as follows: (concentration: 1 µM) 83.4; (concentration: 10 µM) 82.5.

For the compound `CCCc1nc2c(C)cc(-c3nc4ccccc4n3C)cc2n1Cc1ccc(-c2ccccc2C(=O)O)cc1` [Telmisartan], the gametocyte viability was 80 (concentration: 1 µM) and 88.2 (concentration: 10 µM).

As to `Nc1nc(CC(=O)Nc2ccc(CCNC[C@H](O)c3ccccc3)cc2)cs1` [Mirabegron], the gametocyte viability is 91.9 (concentration: 1 µM) and 90.8 (concentration: 10 µM).

As to `Clc1ccccc1CN1CCc2sccc2C1` [Ticlopidine hydrochloride], the gametocyte viability (concentration: 1 µM) is 96 and the gametocyte viability (concentration: 10 µM) was 93.2.

On to `COc1cc2nc(N3CCN(C(=O)C4COc5ccccc5O4)CC3)nc(N)c2cc1OC` (stereo not drawn) [Doxazosin mesylate], for which the gametocyte viability was 86.5 (concentration: 1 µM) and 63.2 (concentration: 10 µM).

On to `CC(=O)OCC(=O)[C@@]12OC3(CCCC3)O[C@@H]1C[C@H]1[C@@H]3CCC4=CC(=O)C=C[C@]4(C)[C@@]3(F)[C@@H](O)C[C@@]12C` [Amcinonide], for which the gametocyte viability is 93.1 (concentration: 1 µM) and 92.1 (concentration: 10 µM).

As to `CCN1CCN(C(=O)N[C@@H](C(=O)N[C@@H]2C(=O)N3C(C(=O)O)=C(CSc4nnnn4C)CS[C@H]23)c2ccc(O)cc2)C(=O)C1=O` [Cefoperazone dihydrate], the gametocyte viability (concentration: 1 µM) was 79.3 and the gametocyte viability (concentration: 10 µM) was 83.8.

Consider `C[C@]12CC[C@@H]3c4ccc(O)cc4C[C@@H](CCCCCCCCC[S+]([O-])CCCC(F)(F)C(F)(F)F)[C@H]3[C@@H]1CC[C@@H]2O` (stereo partly drawn) [Fulvestrant], for which the gametocyte viability reads like this: (concentration: 1 µM) 90.3; (concentration: 10 µM) 84.7.

On to `CCOC(=O)N1CCC(=C2c3ccc(Cl)cc3CCc3cccnc32)CC1` [Loratadine], for which the gametocyte viability (concentration: 1 µM) was 86 and the gametocyte viability (concentration: 10 µM) was 87.7.

`NNc1nncc2ccccc12` [Hydralazine hydrochloride]: the gametocyte viability is, setting by setting: (concentration: 1 µM) 94.8; (concentration: 10 µM) 12.8 (active).

`CN1CCN2c3ncccc3Cc3ccccc3C2C1` (stereo not drawn) [Mirtazapine]: the gametocyte viability runs as follows: (concentration: 1 µM) 79.6; (concentration: 10 µM) 77.4.

Regarding `CC(C)c1nc(CN(C)C(=O)N[C@H](C(=O)N[C@@H](Cc2ccccc2)C[C@H](O)[C@H](Cc2ccccc2)NC(=O)OCc2cncs2)C(C)C)cs1` [Ritonavir], the gametocyte viability by setting is: (concentration: 1 µM) 66.4; (concentration: 10 µM) 36.5 (active).

In the case of `CN1CCN(CC(=O)N2c3ccccc3C(=O)Nc3cccnc32)CC1` [Pirenzepine dihydrochloride], the gametocyte viability (concentration: 1 µM) was 86.5 and the gametocyte viability (concentration: 10 µM) is 83.3.

As for `Cc1c(C)c2c(c(C)c1O)CCC(C)(C(=O)O)O2` (stereo not drawn) [Trolox], the gametocyte viability is 88.2 (concentration: 1 µM) and 87.5 (concentration: 10 µM).

Turning to `CCCc1nn(C)c2c(=O)[nH]c(-c3cc(S(=O)(=O)N4CCN(C)CC4)ccc3OCC)nc12` [Sildenafil], the gametocyte viability is 90.3 (concentration: 1 µM) and 70.6 (concentration: 10 µM).

On to `CN(C)CCCN1c2ccccc2Sc2ccc(C(F)(F)F)cc21` [Triflupromazine hydrochloride], for which the gametocyte viability (concentration: 1 µM) is 83.7 and the gametocyte viability (concentration: 10 µM) was 81.5.

For the compound `CN1CCN(C(c2ccccc2)c2ccc(Cl)cc2)CC1` (stereo not drawn) [Chlorcyclizine hydrochloride], the gametocyte viability was 96.9 (concentration: 1 µM) and 91.7 (concentration: 10 µM).

For `O=C1C(=O)c2ccccc2C(O)=C1C1CCC(c2ccc(Cl)cc2)CC1` (stereo not drawn) [Atovaquone], the gametocyte viability runs as follows: (concentration: 1 µM) 91.4; (concentration: 10 µM) 99.6.

Turning to `C=CC1=C(C(=O)O)N2C(=O)[C@@H](NC(=O)/C(=N\O)c3csc(N)n3)[C@H]2SC1` [Cefdinir], the gametocyte viability is 80.8 (concentration: 1 µM) and 83.8 (concentration: 10 µM).

Regarding `CC[C@@H]1C(=O)OC[C@@H]1Cc1cncn1C` [Pilocarpine nitrate], the gametocyte viability runs as follows: (concentration: 1 µM) 98.2; (concentration: 10 µM) 98.

For `CCN(CC)CCCC(C)Nc1ccnc2cc(Cl)ccc12` (stereo not drawn) [Chloroquine diphosphate], the gametocyte viability was 82.8 (concentration: 1 µM) and 86.8 (concentration: 10 µM).

Consider `CC(C)NC[C@@H](O)COc1cccc2ccccc12` [(R)-Propranolol hydrochloride], for which the gametocyte viability runs as follows: (concentration: 1 µM) 93.4; (concentration: 10 µM) 89.

On to `CN(C)[C@@H]1C(=O)C(C(=O)NCNCCCC[C@H](N)C(=O)O)=C(O)[C@@]2(O)C(=O)C3=C(O)c4c(O)cccc4[C@@](C)(O)[C@H]3C[C@@H]12` [Lymecycline], for which the gametocyte viability is 88.7 (concentration: 1 µM) and 84.6 (concentration: 10 µM).

For `CCCc1nc(C)c2c(=O)nc(-c3cc(S(=O)(=O)N4CCN(CC)CC4)ccc3OCC)[nH]n12` [Vardenafil], the gametocyte viability (concentration: 1 µM) is 70.1 and the gametocyte viability (concentration: 10 µM) is 43.9 (active).

As for `CCc1ccc(CCOc2ccc(CC3SC(=O)NC3=O)cc2)nc1` (stereo not drawn) [Pioglitazone], the gametocyte viability (concentration: 1 µM) is 86 and the gametocyte viability (concentration: 10 µM) is 88.2.
